Source: PubChem BioAssay
Calls of active or inactive are those of the source. Unless noted, how the calls were made is not given here.

Columns and labels:
[1] = tested on: Wnt5a (protein binding on small-molecule microarray); test: Wnt5a binders on small-molecule microarray, primary screen, biophysical, 635/667 nm fluorescence (AID 1142); conditions: 635 nm fluorescence, higher = more signal;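 further: fluorescence read at 667 nm with signal to noise per printed feature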
[2] = cell viability in Huh7 cells, primary screen, cytotoxicity control for HCV replication inhibitor project, CellTiter-Glo luminescence, basal, 48 h (AID 1143); conditions: Huh7 HCV replicon, higher = more signal, called active from +8 up or from −8 down;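 further: Huh7 hepatoma cells carrying a hepatitis C replication reporter with no stimulus; test concentration not given here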
[3] = P. aeruginosa biofilm formation inhibitors, primary screen, PAO1 strain, BacTiter-Glo luminescence, LB-PBS (AID 1144); conditions: 12 h, higher = more signal
[4] = CREB reporter modulators without forskolin, primary screen, cell-based, PC12, CRE-LacZ reporter, unstimulated (AID 1145); conditions: no forskolin, luminescence, 4.5 h, higher = more signal, called active from +8 up or from −8 down
[5] = CREB reporter modulators under forskolin, primary screen, cell-based, PC12, CRE-LacZ reporter, forskolin-stimulated (AID 1146); conditions: luminescence, 4.5 h, higher = more signal, called active from +8 up or from −8 down;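 further: PC12 cells with 6xCRE LacZ reporter stimulated by forskolin 10 µM; beta-galactosidase reporter signal reflecting CREB driven transcription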
[6] = molecular target: Streptavidin (Streptomyces avidinii) (UniProt P22629); test: streptavidin binders on small-molecule microarray, primary screen, artefact control for SMM compound annotation, biophysical, 635/667 nm fluorescence (AID 1147); conditions: streptavidin binding, higher = more signal;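 further: signal reflects streptavidin binding to arrayed compounds as a control protein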
[7] = small-molecule binders of probe aInhba, primary screen, biochemical, small-molecule microarray, 635/667 nm fluorescence (AID 1148); conditions: higher = more signal;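 further: score merges 667nm spot fluorescence with signal-to-noise for antibody binding to printed compounds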
[8] = molecular target: Torsin-1A (Homo sapiens) (UniProt O14656); test: torsin A binders from cell lysate, primary screen, small-molecule microarray, wild-type, 635/667 nm (AID 1149); conditions: COS7 hTOR1A-WT lysate, 635 nm fluorescence, higher = more signal
[9] = molecular target: Torsin-1A (Homo sapiens) (UniProt O14656); test: small-molecule binders of mutant TOR1A in lysate, primary screen, cell lysate, small-molecule microarray, COS7 lysate, 635/667 nm fluorescence (AID 1150); conditions: COS7 hTOR1A mutant lysate, 635 nm fluorescence, higher = more signal;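 further: score pools 667 nm emission and signal to noise measuring lysate protein binding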
[10] = tested on: Sonic hedgehog protein (Shh); test: small-molecule binders of Shh protein, primary screen, biochemical, small-molecule microarray, 635/667 nm fluorescence (AID 1151); conditions: small-molecule microarray binding, 635 nm fluorescence; higher = more signal;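 further: Shh protein binding to compounds spotted on small-molecule microarray slides; score combines spot fluorescence intensity with signal-to-noise across triplicate slides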
[11] = E. coli DRC41 culture turbidity changes, primary screen, E. coli filamentation inducer project, strain DRC41, OD650, 48 h (AID 1152);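 further: E. coli MC1000 strain DRC41 lacking acrAB efflux pump and sulA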; conditions: E. coli DRC41 (acrAB sulA), higher = more signal, called active from +8 up or from −8 down
[12] = small-molecule binders of probe aLefty1, primary screen, biochemical, small-molecule microarray, 635/667 nm fluorescence (AID 1153); conditions: higher = more signal;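 further: score merges spot fluorescence with signal-to-noise ratio from the scanned slide images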
[13] = PSAC antagonists in infected red cells, primary screen, cell-based, P. falciparum Indochina, OD700, 1 h (AID 1154); conditions: P. falciparum Indochina infected RBC osmotic lysis, higher = more signal, called active from +8 up or from −8 down
[14] = PSAC antagonists in infected red cells, primary screen, cell-based, P. falciparum Indochina, OD700, 2 h (AID 1155);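 further: lysis reports solute entry through the parasite surface anion channel PSAC; channel blockers reduce lysis of infected cells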; conditions: P. falciparum Indochina infected erythrocytes, osmotic lysis OD700; higher = more signal, called active from +8 up or from −8 down
[15] = osmotic lysis modulators in infected erythrocytes, primary screen, PSAC antagonist project, cell-based, P. falciparum Indochina, OD700, 3 h (AID 1156); conditions: higher = more signal, called active from +8 up or from −8 down
[16] = PSAC antagonists in infected red cells, primary screen, cell-based, P. falciparum Indochina, OD700, 18 h (AID 1157); conditions: P. falciparum Indochina infected erythrocytes, osmotic lysis OD700, 18 h; higher = more signal, called active from +8 up or from −8 down
[17] = modulators of S6 phosphorylation in cells, primary screen, cell-based, A549, cytoblot, luminescence, serum-stimulated (AID 1158); conditions: A549 phospho-S6 cytoblot, 5 h, higher = more signal;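 further: serum-stimulated A549 lung adenocarcinoma cells; signal is phosphorylated S6 detected by cytoblot immunostaining with HRP secondary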
[18] = molecular target: NADPH oxidase 2 (Homo sapiens) (UniProt P04839); test: NOX2-dependent H2O2 signal modulators, primary screen, NOX inhibitor project, cell-based, HEK293-NOX2, PMA-stimulated, Amplex Red fluorescence (AID 1159); conditions: 45 min, higher = more signal, called active from +8 up or from −8 down; further: test concentration not given here
[19] = molecular target: NADPH oxidase 4 (Homo sapiens) (UniProt Q9NPH5); test: NOX4-dependent H2O2 signal modulators, primary screen, NOX inhibitor project, cell-based, HEK293-NOX4, tetracycline-induced, Amplex Red fluorescence (AID 1160); conditions: 45 min, higher = more signal, called active from +8 up or from −8 down
[20] = molecular target: NADPH oxidase 5 (Homo sapiens) (UniProt Q96PH1); test: NOX5-dependent H2O2 signal modulators, primary screen, NOX inhibitor project, cell-based, HEK293-NOX5, Amplex Red fluorescence (AID 1161); conditions: HEK293-NOX5, ionomycin, 45 min, higher = more signal
NADPH oxidase 5 (Homo sapiens), sequence (Q96PH1 whole entry, looked up): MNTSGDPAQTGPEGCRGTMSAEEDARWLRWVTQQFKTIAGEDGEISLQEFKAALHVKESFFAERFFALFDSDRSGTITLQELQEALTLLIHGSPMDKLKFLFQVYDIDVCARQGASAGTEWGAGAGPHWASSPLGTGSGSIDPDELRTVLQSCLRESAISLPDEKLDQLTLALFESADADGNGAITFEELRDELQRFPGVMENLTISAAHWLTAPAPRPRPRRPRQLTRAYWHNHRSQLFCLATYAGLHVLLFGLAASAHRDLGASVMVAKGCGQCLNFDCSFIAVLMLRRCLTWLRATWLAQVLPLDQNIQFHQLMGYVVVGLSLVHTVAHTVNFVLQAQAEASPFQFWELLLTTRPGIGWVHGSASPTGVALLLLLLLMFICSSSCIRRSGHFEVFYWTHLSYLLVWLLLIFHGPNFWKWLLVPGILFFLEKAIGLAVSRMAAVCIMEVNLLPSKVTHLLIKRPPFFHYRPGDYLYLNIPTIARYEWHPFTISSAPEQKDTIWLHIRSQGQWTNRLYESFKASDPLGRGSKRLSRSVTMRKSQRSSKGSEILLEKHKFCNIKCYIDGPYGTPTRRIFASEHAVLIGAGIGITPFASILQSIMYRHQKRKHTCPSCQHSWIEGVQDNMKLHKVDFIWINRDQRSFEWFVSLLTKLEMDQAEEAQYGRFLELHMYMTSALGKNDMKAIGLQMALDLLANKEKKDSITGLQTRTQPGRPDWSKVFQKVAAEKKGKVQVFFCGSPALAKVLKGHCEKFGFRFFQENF

Torsin-1A (Homo sapiens), sequence (O14656 whole entry, looked up): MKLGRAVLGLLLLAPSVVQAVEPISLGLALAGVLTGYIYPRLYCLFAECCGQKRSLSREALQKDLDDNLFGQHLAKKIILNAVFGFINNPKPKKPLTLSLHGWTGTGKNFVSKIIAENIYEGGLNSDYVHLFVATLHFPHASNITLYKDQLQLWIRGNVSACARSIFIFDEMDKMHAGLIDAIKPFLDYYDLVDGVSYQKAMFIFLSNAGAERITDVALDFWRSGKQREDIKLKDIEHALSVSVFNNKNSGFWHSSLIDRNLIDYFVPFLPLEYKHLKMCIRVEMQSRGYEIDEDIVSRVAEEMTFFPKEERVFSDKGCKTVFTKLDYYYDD
Streptavidin (Streptomyces avidinii), sequence (P22629 whole entry, looked up): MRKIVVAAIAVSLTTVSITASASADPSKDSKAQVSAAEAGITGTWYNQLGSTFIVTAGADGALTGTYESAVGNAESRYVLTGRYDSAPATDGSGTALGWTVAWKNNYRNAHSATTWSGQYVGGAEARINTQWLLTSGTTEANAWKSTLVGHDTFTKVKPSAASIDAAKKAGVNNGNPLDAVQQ
NADPH oxidase 2 (Homo sapiens), sequence (P04839 whole entry, looked up): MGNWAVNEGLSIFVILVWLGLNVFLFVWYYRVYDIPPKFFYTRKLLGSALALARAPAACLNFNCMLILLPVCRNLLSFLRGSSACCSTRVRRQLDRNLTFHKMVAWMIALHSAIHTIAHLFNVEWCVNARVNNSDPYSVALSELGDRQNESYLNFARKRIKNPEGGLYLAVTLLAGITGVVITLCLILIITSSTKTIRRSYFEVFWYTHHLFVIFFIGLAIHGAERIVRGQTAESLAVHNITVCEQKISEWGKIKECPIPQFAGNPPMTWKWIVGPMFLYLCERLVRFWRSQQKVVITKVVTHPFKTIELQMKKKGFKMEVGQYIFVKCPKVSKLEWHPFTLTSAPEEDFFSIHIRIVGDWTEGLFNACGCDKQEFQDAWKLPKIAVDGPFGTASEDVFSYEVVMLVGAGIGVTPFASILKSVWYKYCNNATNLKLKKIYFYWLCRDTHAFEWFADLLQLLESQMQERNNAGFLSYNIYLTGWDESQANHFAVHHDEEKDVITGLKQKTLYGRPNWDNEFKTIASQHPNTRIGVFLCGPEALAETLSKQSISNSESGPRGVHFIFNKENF
NADPH oxidase 4 (Homo sapiens), sequence (Q9NPH5 whole entry, looked up): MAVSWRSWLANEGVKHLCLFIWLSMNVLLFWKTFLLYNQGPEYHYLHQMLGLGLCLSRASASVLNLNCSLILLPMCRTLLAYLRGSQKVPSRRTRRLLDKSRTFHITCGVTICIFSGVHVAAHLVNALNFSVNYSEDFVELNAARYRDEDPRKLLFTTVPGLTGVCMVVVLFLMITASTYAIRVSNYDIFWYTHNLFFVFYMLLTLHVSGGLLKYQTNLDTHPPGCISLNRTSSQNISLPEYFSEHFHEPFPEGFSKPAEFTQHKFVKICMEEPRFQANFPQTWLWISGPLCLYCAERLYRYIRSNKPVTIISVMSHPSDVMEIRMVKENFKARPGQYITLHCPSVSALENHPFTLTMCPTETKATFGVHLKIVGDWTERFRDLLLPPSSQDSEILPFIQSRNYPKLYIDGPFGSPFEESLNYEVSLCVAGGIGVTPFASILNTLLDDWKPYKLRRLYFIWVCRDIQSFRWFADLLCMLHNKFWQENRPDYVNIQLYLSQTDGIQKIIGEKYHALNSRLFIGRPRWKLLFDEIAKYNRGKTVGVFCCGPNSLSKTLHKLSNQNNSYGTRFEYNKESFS

SMILES	composite z-score [1]	z-score [2]	z-score [3]	z-score [4]	z-score [5]	composite z-score [6]	composite z-score [7]	composite z-score [8]	composite z-score [9]	composite z-score [10]	z-score [11]	composite z-score [12]	z-score [13]	z-score [14]	z-score [15]	z-score [16]	z-score [17]	z-score [18]	z-score [19]	z-score [20]
O=C(NN=C1C[C@@H](O)[C@@H](O)[C@@H]2[C@@H]3C(=O)N(Cc4ccccc4)C(=O)[C@@H]3CC[C@H]12)OCc1ccccc1	-0.014	-0.575 (inactive)	-0.281 (inactive)	0.0628 (inactive)	0.401 (inactive)	-0.0198	0.0406	0.726	0.983	1.06	-0.202 (inactive)	-0.279	0.464 (inactive)	-1.04 (inactive)	-0.999 (inactive)	-1.46 (inactive)	-0.276	1.49 (inactive)	0.638 (inactive)	-0.0528
CCOC(=O)[C@H](Cc1ccccc1)NC(=O)CCC1CC(OC(=O)NCc2cccc3ccccc23)CC2(CCCC(COC(=O)NCCOc3ccccc3)O2)O1 (stereo not given in full)	-0.0525	-2.73 (inactive)	-1.35 (inactive)	-0.523 (inactive)	0.57 (inactive)	0.419	0.0667	0.0468	1.47	0.825	-1.98 (inactive)	-0.0094	-0.623 (inactive)	-0.824 (inactive)	0.48 (inactive)	-1.33 (inactive)	1.01	0.0124 (inactive)	0.762 (inactive)	1.06
CC(CCN1CCCc2nc(C)c(C)cc21)=NOC[C@@H](O)COCc1ccco1	0.516	-0.244 (inactive)	-0.837 (inactive)	-0.0638 (inactive)	-0.175 (inactive)	0.0849	1.26	4.39	4.29	2.5	0.768 (inactive)	1.95	3.52 (inactive)	0.281 (inactive)	0.453 (inactive)	0.22 (inactive)	-0.815	-0.869 (inactive)	-0.583 (inactive)	-0.144
COC(=O)[C@@H]1CC[C@H](C)[C@@H](c2ccc(Br)cc2)N1C(=O)C(F)(F)F	-0.237	-0.322 (inactive)	-0.69 (inactive)	0.565 (inactive)	-0.344 (inactive)	-0.307	-0.0944	-0.179	-0.835	-0.14	-0.643 (inactive)	-0.103	1.08 (inactive)	-0.0008 (inactive)	0.266 (inactive)	0.2 (inactive)	-0.56	0.301 (inactive)	0.467 (inactive)	0.18
C=CC[C@@H]1C=C[C@H](ON=C2C[C@@H](O)[C@@H](O)[C@@H]3[C@@H]4C(=O)N(CC)C(=O)[C@@H]4CC[C@@H]23)[C@@H](CO)O1	-0.123	-2.05 (inactive)	-1.39 (inactive)	2.83 (inactive)	-0.247 (inactive)	-0.816	-0.104	0.862	0.337	0.652	-0.887 (inactive)	-0.208	-0.146 (inactive)	-1.65 (inactive)	1.55 (inactive)	-1.74 (inactive)	0.525	-0.284 (inactive)	-0.621 (inactive)	-2.07
CC(CCN1CCCc2nc(C)c(C)cc21)=NO[C@H](C)c1cn([C@@H]2COC[C@H]2O)nn1	0.395	0.0307 (inactive)	0.392 (inactive)	-1.12 (inactive)	-0.181 (inactive)	0.764	0.0906	1.47	2.3	0.979	0.686 (inactive)	0.184	1.65 (inactive)	0.763 (inactive)	0.09 (inactive)	0.564 (inactive)	-0.607	-0.61 (inactive)	-0.259 (inactive)	0.371
C=CC[C@@H]1C=C[C@H](ON=C(C)CCN2CCCc3nc(C)c(C)cc32)[C@@H](CO)O1	0.621	-0.686 (inactive)	-0.0889 (inactive)	-0.0824 (inactive)	-0.299 (inactive)	0.182	0.528	2.17	2.07	1.66	0.579 (inactive)	0.97	3.7 (inactive)	0.327 (inactive)	0.206 (inactive)	0.562 (inactive)	-1.04	-0.297 (inactive)	-0.0344 (inactive)	-0.473
C[C@@H]1CC[C@H]2C(=O)O[C@@H](CN=[N+]=[N-])CN2[C@H]1c1ccc(Br)cc1	-0.0229	-3.67 (inactive)	-0.608 (inactive)	3.37 (inactive)	-0.833 (inactive)	0.414	-0.179	0.48	0.581	0.888	-2.31 (inactive)	-0.35	25.4 (active)	8.11 (active)	1.59 (inactive)	2.16 (inactive)	0.476	-3.99 (inactive)	-3.91 (inactive)	-0.668
